From PubChem BioAssay
Most compounds without a hit are left out; they make up all but 2.4% or so of the library.
D2 PAM-1 – positive allosteric modulators of human D2 dopamine receptor; potentiation, % (concentration not given with the values); actives 0.23% (n = 360,000); P14416; AID 624464; DiscoveRx D2 beta-arrestin cells, luminescence, 90 min; 100% = 57 uM dopamine signal; in the data active means potentiation above about 50%; inconclusive means mostly about 30% to 49%
Target sequence (P14416 whole entry, looked up): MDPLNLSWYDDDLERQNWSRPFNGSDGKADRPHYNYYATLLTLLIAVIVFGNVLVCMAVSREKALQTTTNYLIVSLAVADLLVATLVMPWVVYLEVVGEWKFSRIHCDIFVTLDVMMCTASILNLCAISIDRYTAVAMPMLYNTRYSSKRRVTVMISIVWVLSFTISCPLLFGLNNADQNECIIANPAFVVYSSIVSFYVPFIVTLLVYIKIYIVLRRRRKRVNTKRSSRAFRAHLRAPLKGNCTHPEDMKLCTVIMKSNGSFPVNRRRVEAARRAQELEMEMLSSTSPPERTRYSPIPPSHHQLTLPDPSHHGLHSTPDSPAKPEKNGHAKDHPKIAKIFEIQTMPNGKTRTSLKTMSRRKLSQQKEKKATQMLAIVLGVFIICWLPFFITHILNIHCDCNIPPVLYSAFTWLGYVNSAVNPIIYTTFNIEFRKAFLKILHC
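D2 cells co-treated with compound plus 50 nM dopamine (EC20) for 90 min at 37 deg C to detect potentiation. Beta-arrestin recruitment was read as enzyme-fragment luminescence after 1 h at ambient temperature. Full response was set by 57 uM dopamine.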
D2 ag-1 – activates the human D2 dopamine receptor; AID 624465; P14416; activation, % (test concentration not listed); DiscoveRx PathHunter D2 beta-arrestin, luminescence, 90 min; 100% = 57 uM dopamine signal; actives 0.084% (n = 360,000); in the data active means activation above about 40%; inconclusive means between about 15% and that limit
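DiscoveRx PathHunter D2 beta-arrestin cells (2,100/well) attached overnight, then compound-stimulated 90 min at 37 C in HBSS/10 mM HEPES/0.1% Tween-20 buffer; beta-galactosidase complementation read by luminescence after 1 h at ambient temperature. Dopamine 57 uM final (EC100) as control.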
D2 PAM-2 – D2 dopamine receptor (human) potentiation. potentiation, % at 10 µM. HEK293 T-REx D2, calcium flux, EC20 dopamine potentiation. P14416. AID 485347. actives 0.34% (n = 340,000);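 active means potentiation over 3 SD above the plate norm, cut at about 30% in these data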; further: 0% is about no effect
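Potentiation of an EC20 dopamine calcium response is measured in a force-coupled, tetracycline-inducible Hek293 Trex D2 line. Compound-only kinetic reads over 180 s flag agonists before dopamine addition.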
D2 ag-2 – agonists of human D2 dopamine receptor. HEK293 T-REx D2 cells, calcium flux agonist mode. activation, % at 2 µM. actives 0.53% (n = 340,000);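 active means activation over 3 SD above normal in the single-dose calcium agonist read, cut at about 30% in these data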; further: 0% is about no effect
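In this primary screen, compounds producing a positive calcium signal within 180 s of addition to tetracycline-induced, force-coupled HEK293 Trex D2 cells are flagged; cells are dye-loaded with a no-wash calcium kit beforehand.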
D2 antag – D2 dopamine receptor (human) antagonism; actives 2% (n = 340,000); P14416; HEK293 TREx D2 cells, calcium flux, dopamine EC80; inhibition, % at 10 µM; in the data active means inhibition above about 30%; inactive means below that, where a call was filed; further: 0% is about no effect
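Read-out: kinetic calcium fluorescence (1 cycle/s) in inducible HEK293 T-REx D2 cells after an EC80 dopamine addition that followed 180 s compound preincubation. Loss of the dopamine response indicates antagonism.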
* marks the source's active call; other numbers are inactive results; ? = inconclusive; nt = no result given.

SMILES | D2 PAM-1 | D2 ag-1 | D2 PAM-2 | D2 ag-2 | D2 antag
CCCC(=O)Nc1ccc2oc(-c3cncc(Br)c3)nc2c1 | -3.2 | -1.1 | 7.7 | -0.2 | 39.0*
COc1ccc(/C=C/C(=O)OCC(=O)c2ccc[nH]2)cc1 | 0.5 | -0.7 | -12.1 | -0.5 | 38.1*
Cc1cccc(NC(=S)NC2CC3CCCC(C2)N3Cc2ccccc2)c1C (configuration not stated) | -21.3 | -2.4 | -27.8 | 0.0 | 104.6*
Oc1ccc(Br)cc1CNc1cccc2cccnc12 | 14.2 | 7.4 | 6.6 | 0.5 | -12.1
Cc1ccc(C(=O)N2CCN(c3ccc(NC(=O)c4cccnc4Cl)cc3)CC2)cc1 | 0.2 | -2.0 | 9.5 | 0.2 | 15.8
O=C(c1cccs1)N1CCN=C1SCc1ccccc1 | -8.8 | -3.4 | -2.9 | 1.9 | -8.5
COc1ccc(-c2cc3ccccc3oc2=O)cc1NC(=O)c1ccc([N+](=O)[O-])o1 | 100.7* | 11.1 | -6.1 | -0.4 | -13.0
CC(C)OCC(O)CN1CCC(Cc2ccccc2)CC1 (configuration not stated) | -16.6 | 0.0 | -21.6 | 0.7 | 9.8
O=C(NC1CCN(Cc2ccccc2)CC1)c1cccc(S(=O)(=O)Nc2ccc(F)cc2)c1 | -5.6 | 2.1 | -27.9 | -0.1 | 45.3*
CC(SC1=Nc2ccccc2C2CC=NN12)C(=O)NC1(C#N)CCCCC1 (configuration not stated) | -27.4 | -8.5 | -28.9 | 44.2* | 5.3
COC(=O)c1ccc(C(=O)OC)c(NC(=O)CN2CCN(c3ccccc3)CC2)c1 | -15.7 | -2.6 | 7.4 | 0.0 | -34.7
COc1ccc(C(OC(=O)c2ccco2)C(=O)NCc2ccco2)cc1 (configuration not stated) | -8.7 | -2.8 | 2.6 | 0.2 | 5.6
Cc1ncc(CN2CCC(CO)(CCc3ccccc3)CC2)s1 | -22.8 | -2.8 | -37.5 | 0.7 | 81.1*
CC[C@H](C)[C@H](NC(=O)CNC(=O)COc1cc2c(c3oc(=O)cc(C)c13)CCC(C)(C)O2)C(=O)O | 1.4 | 2.3 | -14.3 | 0.3 | -20.8
O=S(=O)(Nc1ncn[nH]1)c1ccc2ccccc2c1 | 18.5 | -1.9 | 4.4 | 0.4 | -10.9
CCN(CC)S(=O)(=O)c1cccc(C(=O)/C=C2/N(C)c3ccccc3C2(C)C)c1 | -0.1 | -1.0 | -7.7 | 0.6 | 0.1
Cc1cccc(C(=O)O[C@H]2[C@H](C)NS(=O)(=O)[C@H]3CC4C=C[C@]23O4)c1 | -9.6 | -3.1 | nt | nt | nt
COc1ccc2c(c1)c(CC(=O)OCC(=O)O)c(C)n2C(=O)c1ccc(Cl)cc1 | -12.4 | -1.5 | -14.9 | -1.1 | 1.5
COC(=O)C1C(O)CCC2CN3CCc4c([nH]c5ccccc45)C3CC21 (configuration not stated) | -7.6 | 2.8 | -23.4 | -1.6 | 49.9*
CCOc1ccc(/C=N/n2nnnc2N)cc1OCC | -7.1 | 7.1 | -5.0 | 0.4 | -7.6
COc1ccccc1C(=O)OCCN=C1NS(=O)(=O)c2ccccc21 | -1.9 | -2.6 | 4.4 | 1.3 | -3.8
O=S(=O)(c1ccc(Cl)cc1)N1CCN(C2CCCCCC2)CC1 | -8.0 | -2.7 | -5.9 | 0.1 | -22.5
CCN(CC(=O)Nc1c(F)cccc1F)C(=O)c1ccccc1F | -5.9 | -1.6 | -3.3 | 0.0 | -11.6
CCSc1nnc(NC(=O)c2nc(-c3ccccc3)n(-c3ccccc3)n2)s1 | -4.9 | -1.0 | 2.9 | 0.3 | -3.4
O=C(Nc1ccccc1-c1nnn(CC(=O)N2CCCc3ccccc32)n1)c1ccc(Cl)cc1 | -8.8 | -0.4 | 5.7 | 0.7 | 47.4*
SMILES | D2 PAM-1 | D2 ag-1 | D2 PAM-2 | D2 ag-2 | D2 antag
Cc1ccc2[nH]c3c(=O)n(CC(=O)NCCCN4CCN(c5ccc(F)cc5)CC4)ncc3c2c1 | -30.1 | -2.8 | -6.3 | -0.1 | 62.6*
Cc1c(C(=O)NCCc2ccc(S(N)(=O)=O)cc2)cccc1[N+](=O)[O-] | -2.5 | 0.5 | 21.7 | 1.3 | -4.6
CCN1CCN(Cc2cccc(Oc3ccc(Cl)cc3)c2)CC1 | -28.7 | -1.9 | 4.8 | 0.5 | 13.9
O=C(CCC1N=C2c3ccccc3N=C(SCC(=O)NCCc3ccccc3)N2C1=O)NCc1ccc(F)cc1 (configuration not stated) | nt | nt | -3.8 | 1.0 | nt
COc1cc(C(=O)NCCc2ccc(S(=O)(=O)N3CCCC3)cc2)cc(OC)c1OC | -7.0 | -18.7 | -29.1 | 0.1 | 58.0*
CCOC(=O)c1ccccc1NC(=O)CSc1nccn1C | -21.2 | -2.0 | 53.4* | 0.5 | -1.5
Cn1c(CN2CCCCC2)nc2cc(NS(=O)(=O)c3ccc(Cl)cc3)ccc21 | -22.0 | -3.6 | -17.7 | 1.1 | 72.6*
Cc1ccc(C(=O)NCCc2nnc3ccc(SCC(=O)Nc4c(C)cc(C)cc4C)nn23)cc1 | -15.7 | -7.6 | -0.7 | -0.1 | -6.0
O=C(Nc1ccnn1C1CCN(Cc2ccccc2OC(F)F)CC1)c1cccc(F)c1 | -32.3 | -3.1 | -23.3 | 0.2 | 32.1*
COc1ccc(N2CC(NC(=O)c3ccc(S(=O)(=O)N4CCCC4)cc3)CC2=O)cc1 (configuration not stated) | nt | nt | 20.0 | 0.3 | nt
COc1cc(C2Nc3cccc4cccc(c34)N2)ccc1OC(C)=O | ? | 7.5 | 6.2 | -0.6 | -4.4
COc1ccc(OC)c(NC(=O)c2cccc(N3C(=O)C4C5C=CC(C6CC56)C4C3=O)c2)c1 (configuration not stated) | -9.0 | 7.0 | 40.4* | -0.7 | 1.6
O=c1[nH]c2cc3c(cc2cc1C(c1nnnn1C1CCCC1)N1CCCc2ccccc21)OCCO3 (configuration not stated) | 25.1 | -2.3 | 42.7* | 0.6 | 0.7
COc1ccc(OCCN2CCN(C(=O)c3ccc(OC(F)F)c(OC)c3)CC2)cc1 | 0.8 | 3.5 | 11.5 | 11.5 | -3.9
CCOC(=O)N1CCN(S(=O)(=O)c2c(C)cc(C)cc2C)CC1 | -8.3 | 0.8 | 2.6 | 0.3 | 54.0*
Cc1cccc(NC(=O)c2c(C)nc3ccccn23)c1 | -2.9 | -2.1 | 0.1 | 0.2 | 40.1*
CCCCN1CCc2c(c3ccccc3n2Cc2ccccc2)C1 | -23.3 | -0.7 | -25.2 | 0.6 | -4.7
O=C(CN1CCN(c2ccccn2)CC1)Nc1ccccc1C(=O)Nc1ccccc1 | 11.6 | 2.1 | 9.3 | 1.1 | -6.3
Cc1cccc(NC2=NCC(=O)N2CCc2ccccc2)c1 | -17.3 | -4.9 | 2.2 | 1.6 | 37.3*
Cc1ccc(N2CC(C(=O)Nc3cccnc3)CC2=O)cc1C (configuration not stated) | -3.0 | -2.8 | -4.9 | 0.3 | 31.1*
COc1cc(NC(=O)CN(c2cc(C)cc(C)c2)S(=O)(=O)c2c(C)noc2C)cc(OC)c1 | -3.3 | -3.4 | 9.9 | -0.2 | 1.4
Cc1ccc(N(C(=O)c2snc(C(N)=O)c2N)C(C(=O)NCC2CCCO2)c2ccc(C)o2)c(C)c1 (configuration not stated) | -3.5 | -1.5 | 2.3 | -1.7 | -8.0
COc1ccc(OC)c(NC(=O)CSc2nncc3ccccc23)c1 | -6.6 | -1.1 | -0.1 | 0.2 | -0.2
CCOc1ccccc1NC(=O)CSc1nnc2c(CC)c(C)nc(N)n12 | -4.8 | -1.4 | nt | 2.8 | 35.2*
CC(=O)CC1(O)C(=O)N(Cc2ccccc2)c2ccccc21 (configuration not stated) | 7.2 | -0.3 | -24.8 | 0.2 | 61.4*
COc1ccc(CCCNC(=O)C2(C)Cc3c(-c4cccc(C(N)=O)c4)ccnc3O2)cc1 (configuration not stated) | 26.7 | 76.4* | nt | nt | nt
OC(CNCc1ccc(Cl)cc1)COc1ccccc1 (configuration not stated) | -21.2 | -5.7 | -22.8 | 0.8 | 49.0*
Cc1ccc(NC(=O)CS(=O)(=O)c2cn(C)c3ccccc23)c(C)c1 | -5.3 | -0.8 | 7.9 | -1.2 | 16.3
